Reference: PubChem BioAssay (Tox21)
Inconclusive results are not listed. Activity calls are given as the source filed them. Unless noted, calls follow the shape of the dose curve; as a rule, active = well fitted curve in the direction sought with a large enough effect in the repeat runs; inconclusive = weak or mixed curves; inactive = no such curve, though single readings can be large; an effect the other way counts as inactive or inconclusive.

How the values were obtained:
[1] = qHTS assay to identify small molecule antagonists of the estrogen receptor beta (ER-beta) signaling pathway - cell viability counter screen (AID 1259382);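 also: HEK293T cells carrying ER-beta-UAS-bla reporter stimulated with estradiol; series mostly up to about 92 µM; nearly all actives have a fitted effect of over 55% in size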
Outline: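 ER-beta-UAS-bla HEK293T cells (2,000/well, 2% charcoal-stripped FBS) were pre-incubated 6 hr at 37C, then given compound plus 1nM final 17-beta-estradiol for 16 hr. Viability was read in the same wells by CellTiter-Glo luminescence after 30 min at room temperature.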

[2] = biological target: Estrogen receptor (Homo sapiens) (UniProt P03372); assay: qHTS assay to identify small molecule agonists of the estrogen receptor alpha (ER-alpha) signaling pathway in the presence of an antagonist (AID 1259383; calls by dose curve; also: top concentration of the series differs between compounds; nearly all actives have a fitted effect of over 15% in size)
Estrogen receptor (Homo sapiens), sequence (P03372 whole entry, looked up): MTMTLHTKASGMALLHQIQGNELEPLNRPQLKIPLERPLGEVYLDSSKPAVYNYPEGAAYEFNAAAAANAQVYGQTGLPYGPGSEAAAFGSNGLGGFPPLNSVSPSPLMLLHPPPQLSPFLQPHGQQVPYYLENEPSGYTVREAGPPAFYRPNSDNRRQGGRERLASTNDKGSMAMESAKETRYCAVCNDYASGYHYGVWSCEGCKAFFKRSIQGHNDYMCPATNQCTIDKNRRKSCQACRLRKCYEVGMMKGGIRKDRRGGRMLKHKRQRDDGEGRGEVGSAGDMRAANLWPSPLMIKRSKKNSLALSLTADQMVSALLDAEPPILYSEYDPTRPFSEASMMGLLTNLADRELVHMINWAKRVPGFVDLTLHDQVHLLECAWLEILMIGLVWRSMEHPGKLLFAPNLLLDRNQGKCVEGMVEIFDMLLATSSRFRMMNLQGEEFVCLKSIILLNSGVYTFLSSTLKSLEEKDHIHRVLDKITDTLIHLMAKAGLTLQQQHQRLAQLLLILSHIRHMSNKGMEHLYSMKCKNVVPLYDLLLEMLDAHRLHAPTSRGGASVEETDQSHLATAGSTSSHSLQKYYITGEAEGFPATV
Outline: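 VM7Luc4E2 cells (endogenous full-length ER-alpha, 4×ERE-luciferase) were precultured 5 days in phenol red-free medium with 10% charcoal-stripped FBS, given 10.0nM ICI-182,780 (final), then treated with compounds at 15 concentrations for 22hr at 37C; luminescence read with ONE-Glo.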

[3] = qHTS assay to identify small molecule agonists or antagonists of the thyroid stimulating hormone receptor (TSHR) signaling pathway - wild type cell line counter screen (AID 1259384; calls by dose curve)
Outline: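 Wild-type HEK293 cells were plated 18 h at 37 C/5% CO2, pin-dosed with compound plus Ro20-1724 medium, held 30 min at room temperature, then given cAMP-d2 and anti-cAMP-cryptate; fluorescence was read after 1 h. Fifteen concentrations, triplicate.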

[4] = biological target: Thyrotropin receptor (Homo sapiens) (UniProt P16473); assay: qHTS assay to identify small molecule antagonists of the thyroid stimulating hormone receptor (TSHR) signaling pathway (AID 1259385; calls by dose curve; also: nearly all actives have a fitted effect of over 20% in size)
Thyrotropin receptor (Homo sapiens), sequence (P16473 whole entry, looked up): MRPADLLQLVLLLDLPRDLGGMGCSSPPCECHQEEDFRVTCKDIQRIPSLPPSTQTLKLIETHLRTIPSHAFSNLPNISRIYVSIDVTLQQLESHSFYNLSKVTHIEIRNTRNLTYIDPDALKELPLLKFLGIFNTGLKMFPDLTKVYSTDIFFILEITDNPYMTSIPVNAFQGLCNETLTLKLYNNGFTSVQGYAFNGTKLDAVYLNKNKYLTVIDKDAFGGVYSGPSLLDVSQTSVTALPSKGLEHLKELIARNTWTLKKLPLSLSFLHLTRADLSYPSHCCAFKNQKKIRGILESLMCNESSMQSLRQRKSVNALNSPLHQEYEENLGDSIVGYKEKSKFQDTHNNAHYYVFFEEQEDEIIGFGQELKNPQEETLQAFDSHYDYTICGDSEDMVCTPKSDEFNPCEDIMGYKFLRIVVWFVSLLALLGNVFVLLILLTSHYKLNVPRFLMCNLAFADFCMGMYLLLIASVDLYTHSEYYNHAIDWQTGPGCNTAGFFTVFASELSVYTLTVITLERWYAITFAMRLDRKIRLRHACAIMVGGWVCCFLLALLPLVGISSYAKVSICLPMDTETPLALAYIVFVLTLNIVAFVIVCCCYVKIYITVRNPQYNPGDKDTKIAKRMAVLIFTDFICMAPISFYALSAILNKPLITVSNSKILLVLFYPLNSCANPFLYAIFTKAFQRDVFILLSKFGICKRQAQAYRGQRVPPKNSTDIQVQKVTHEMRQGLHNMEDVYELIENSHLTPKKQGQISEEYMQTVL
Outline: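 TSHR-HEK293 cells were plated and held 18 h at 37C/5% CO2, then given compound plus Ro20-1724 and stimulated with TSH at 1.5 ng/mL final. After 30 min at room temperature, cAMP was detected with cAMP-d2/anti-cAMP-cryptate (1 h) by fluorescence.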

[5] = qHTS assay to identify small molecule agonists of the estrogen receptor alpha (ER-alpha) signaling pathway in the presence of an antagonist - cell viability counter screen (AID 1259386);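 also: series mostly up to about 92 µM; cells exposed to compounds for 22 h at 37 °C before the viability read; nearly all actives have a fitted effect of over 30% in size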
Outline: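 VM7Luc4E2 cells (endogenous full-length ER-alpha, 4×ERE-luciferase) were held 5 days in phenol red-free medium with 10% charcoal-stripped FBS, plated, then given 10.0nM ICI-182,780 and compounds at 15 concentrations for 22hr at 37C; viability read by CellTiter-Fluor fluorescence.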

[6] = biological target: Progesterone receptor (Homo sapiens) (UniProt P06401); assay: qHTS assay to identify small molecule agonists of the progesterone receptor (PR) signaling pathway (AID 1346784; calls by dose curve; also: nearly all actives have a fitted effect of over 30% in size)
Progesterone receptor (Homo sapiens), sequence (P06401 whole entry, looked up): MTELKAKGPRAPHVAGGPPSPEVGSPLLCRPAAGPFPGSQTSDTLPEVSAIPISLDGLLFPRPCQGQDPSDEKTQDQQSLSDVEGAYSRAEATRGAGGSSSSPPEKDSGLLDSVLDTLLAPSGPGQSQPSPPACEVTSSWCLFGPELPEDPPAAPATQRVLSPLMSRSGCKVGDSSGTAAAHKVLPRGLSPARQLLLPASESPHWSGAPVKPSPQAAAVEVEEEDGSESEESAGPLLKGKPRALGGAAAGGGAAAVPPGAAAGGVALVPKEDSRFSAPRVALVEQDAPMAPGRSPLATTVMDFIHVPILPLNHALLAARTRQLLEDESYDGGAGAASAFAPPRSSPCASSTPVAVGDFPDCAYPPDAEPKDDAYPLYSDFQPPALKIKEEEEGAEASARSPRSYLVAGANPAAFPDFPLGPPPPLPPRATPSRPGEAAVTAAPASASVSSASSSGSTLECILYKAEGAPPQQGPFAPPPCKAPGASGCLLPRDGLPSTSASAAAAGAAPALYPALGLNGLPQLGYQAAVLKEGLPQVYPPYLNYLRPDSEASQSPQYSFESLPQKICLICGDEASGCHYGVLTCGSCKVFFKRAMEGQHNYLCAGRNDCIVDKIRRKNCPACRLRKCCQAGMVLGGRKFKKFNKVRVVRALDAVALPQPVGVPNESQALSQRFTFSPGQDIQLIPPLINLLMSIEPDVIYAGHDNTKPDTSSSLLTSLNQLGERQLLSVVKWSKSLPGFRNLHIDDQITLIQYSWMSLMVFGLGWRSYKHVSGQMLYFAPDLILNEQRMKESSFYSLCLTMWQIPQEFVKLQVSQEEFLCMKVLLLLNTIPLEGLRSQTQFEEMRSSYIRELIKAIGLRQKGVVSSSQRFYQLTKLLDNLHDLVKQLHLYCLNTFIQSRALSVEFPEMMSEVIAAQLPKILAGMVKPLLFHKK
Outline: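 The screen uses PR-UAS-bla HEK 293T cells in charcoal-stripped serum (2%). Compounds are applied for 16 hr at 37C after a 6 hr pre-incubation, and reporter activity is detected with a FRET beta-lactamase substrate after 2 hr at room temperature.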

[7] = biological target: Progesterone receptor (Homo sapiens) (UniProt P06401); assay: qHTS assay to identify small molecule antagonists of the progesterone receptor (PR) signaling pathway (AID 1346795; active = well fitted inhibition curve with a large enough effect in the signal ratio in the repeat runs, not every such curve was filed as active; the % refers to the signal ratio)
Outline: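 After 6 hr plating at 37C in 2% stripped-serum medium, PR-UAS-bla HEK293T cells got compounds, then 1 nM R5020. Sixteen hours later, LiveBLAzer substrate was applied for 2 hr at room temperature and fluorescence was recorded.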

[8] = qHTS assay to identify small molecule antagonists of the progesterone receptor (PR) signaling pathway - cell viability counter screen (AID 1346798); also: series mostly up to about 92 µM; nearly all actives have a fitted effect of over 50% in size
Outline: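 Viability was determined by ATP-based luminescence (CellTiter-Glo) in PR-UAS-bla HEK293T cells cultured in 2% charcoal-stripped serum and incubated 16 hr with compounds under R5020 stimulation.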

[9] = qHTS assay to identify small molecule agonists of the progesterone receptor (PR) signaling pathway - cell viability counter screen (AID 1346799; calls by dose curve; also: nearly all actives have a fitted effect of over 45% in size)
Outline: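 Viability was scored by ATP luminescence (CellTiter-Glo, 30 min, room temperature) in the same wells used for the reporter readout, after 16 hr compound exposure of PR-UAS-bla HEK293T cells.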

[10] = qHTS assay to identify small molecule antagonists of the TGF-beta/Smad signaling pathway - cell viability counter screen (AID 1346824); also: nearly all actives have a fitted effect of over 50% in size
Outline: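 SBE-bla HEK 293T cells were plated overnight at 37 C, then given compounds in DMSO plus TGF-beta1 (added as 0.25 ng/mL solution) for 5 hr. After the bla read, CellTiter-Glo was added to the same wells and luminescence read after 30 min at room temperature.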

[11] = qHTS assay to identify small molecule agonists of the TGF-beta/Smad signaling pathway - cell viability counter screen (AID 1346829); also: top concentration of the series differs between compounds; nearly all actives have a fitted effect of over 45% in size
Outline: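 Here the cytotoxicity of library compounds is measured in SBE-bla HEK 293T cells treated for 5 hr, using CellTiter-Glo added to wells already read for the beta-lactamase reporter.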

[12] = qHTS assay to identify small molecule agonists of the TGF-beta/Smad signaling pathway (AID 1346859; active = well fitted activation curve with a large enough effect in the signal ratio in the repeat runs, not every such curve was filed as active; the % refers to the signal ratio; also: series mostly up to about 77 µM)
Outline: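 Dual-wavelength fluorescence (460/530 nm emission) quantified beta-lactamase expression under the Smad binding element in HEK 293T cells following 5 hr compound treatment at 37 C.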

[13] = biological target: Thyrotropin-releasing hormone receptor (Homo sapiens) (UniProt P34981); assay: qHTS assay to identify small molecule antagonists of the thyrotropin-releasing hormone receptor (TRHR) signaling pathway (AID 1346877; active = well fitted inhibition curve with a large enough effect in the repeat runs, not every such curve was filed as active; also: series mostly up to about 51 µM)
Thyrotropin-releasing hormone receptor (Homo sapiens), sequence (P34981 whole entry, looked up): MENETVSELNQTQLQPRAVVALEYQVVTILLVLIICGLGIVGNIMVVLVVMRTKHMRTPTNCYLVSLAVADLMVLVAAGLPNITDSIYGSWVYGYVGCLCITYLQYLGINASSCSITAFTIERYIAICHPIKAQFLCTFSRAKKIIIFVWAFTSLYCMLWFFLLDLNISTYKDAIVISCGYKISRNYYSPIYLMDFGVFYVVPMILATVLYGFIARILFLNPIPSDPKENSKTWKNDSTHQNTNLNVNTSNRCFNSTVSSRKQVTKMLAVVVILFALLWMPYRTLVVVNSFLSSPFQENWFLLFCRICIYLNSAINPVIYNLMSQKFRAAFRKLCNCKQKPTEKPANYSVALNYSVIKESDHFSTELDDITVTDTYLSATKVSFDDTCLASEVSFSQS
Outline: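 TRHR-expressing HEK293 cells were seeded, cultured 18 h at 37 °C, then loaded with calcium dye for 2 h. Compounds were pre-incubated 5 min at room temperature before 1 nM TRH (final) was added, and kinetic fluorescence was recorded for 3 min.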

[14] = biological target: Thyrotropin-releasing hormone receptor (Homo sapiens) (UniProt P34981); assay: qHTS assay to identify small molecule agonists of the thyrotropin-releasing hormone receptor (TRHR) signaling pathway (AID 1346891; calls by dose curve; also: series mostly up to about 58 µM)
Outline: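 Kinetic fluorescence (3 min, 1 s intervals) reported intracellular calcium after compound transfer onto TRHR-Hek293 cells pre-loaded with dye for 2 h at 37 °C.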

[15] = Human pregnane X receptor (PXR) small molecule agonists, qHTS cell viability counter screen (AID 1346977); also: nearly all actives have a fitted effect of over 50% in size
Outline: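 HepG2 cells stably carrying the PXR-Luc reporter are cultured with 5% charcoal-stripped FBS and treated with compounds for 24hr. CellTiter-Fluor is added at 23hr and fluorescence is read after 1hr.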

[16] = Caspase-3/7 induction in HepG2 cells by small molecules, qHTS assay (AID 1346978); also: nearly all actives have a fitted effect of over 15% in size
Outline: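 Wild-type HepG2 cells (2,000/well) were settled 5 h at 37 C, 5% CO2, then exposed to compounds in DMSO for 17 h. Caspase-3/7 activity was read by luminescence 30 min after adding Caspase-Glo 3/7 reagent at room temperature.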

[17] = Caspase-3/7 induction in CHO-K1 cells by small molecules, qHTS cell viability counter screen (AID 1346979); also: nearly all actives have a fitted effect of over 35% in size
Outline: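 Seeding: 1,500 CHO-K1 cells/well. Rest: 5hr, 37C. Treatment: compounds in DMSO, 16hr. Read: CellTiter-Fluor, 1hr, fluorescence.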

[18] = Caspase-3/7 induction in CHO-K1 cells by small molecules, qHTS assay (AID 1346980); also: nearly all actives have a fitted effect of over 15% in size
Outline: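 Wild-type cells were seeded at 1,500 per well and settled 5 hr at 37 C, 5% CO2, then exposed to DMSO-dissolved compounds for 17 hr. Caspase-Glo 3/7 reagent was added, and luminescence was read after 30min at room temperature.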

[19] = Caspase-3/7 induction in HepG2 cells by small molecules, qHTS cell viability counter screen (AID 1346981); also: series mostly up to about 92 µM; nearly all actives have a fitted effect of over 30% in size
Outline: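 Wild-type HepG2 cells (2,000/well) were allowed to settle for 5 hr at 37 C, 5% CO2, then dosed with compounds in DMSO by pin transfer. After 16 hr at 37 C, CellTiter-Fluor was added and fluorescence read 1 hr later.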

Measured: Potency

CCCCCCCCCCCCC
inactive: [1] | [2] | [3] | [4] | [5] | [6] | [7] | [8] | [9] | [10] | [11] | [12] | [13] | [14] | [15] | [16] | [17] | [18] | [19]

Cc1cc(C)cc([N+](=O)[O-])c1
inactive: [1] | [2] | [3] | [4] | [5] | [6] | [7] | [8] | [9] | [10] | [11] | [12] | [15] | [16] | [17] | [18] | [19]

COC(=O)CCC(=O)O
inactive: [1] | [2] | [3] | [4] | [5] | [6] | [7] | [8] | [9] | [10] | [11] | [12] | [15] | [16] | [17] | [18]

CN(C)CCOCCN(C)CCO
inactive: [1] | [2] | [3] | [4] | [5] | [6] | [7] | [8] | [9] | [10] | [11] | [12] | [13] | [14] | [15] | [16] | [17] | [18] | [19]

Nc1ccc(C(=O)OCC(O)CO)cc1 (stereo not given)
inactive: [1] | [2] | [3] | [4] | [5] | [6] | [7] | [8] | [10] | [11] | [12] | [13] | [14] | [15] | [16] | [17] | [18] | [19]

CCN1CN(CC)CN(CC)C1
inactive: [1] | [2] | [3] | [4] | [5] | [6] | [7] | [9] | [10] | [11] | [12] | [13] | [14] | [15] | [16] | [17] | [18]

NC(=O)NC(=O)Cc1ccccc1
inactive: [1] | [2] | [3] | [4] | [5] | [6] | [7] | [8] | [9] | [10] | [11] | [12] | [13] | [14] | [15] | [16] | [17] | [18] | [19]
